Data reported in PubChem BioAssay (Tox21).
Records with an inconclusive call do not appear. Calls of active or inactive are those of the source. Unless noted, the call rests on the fitted dose curve; in most records, active means well fitted curve in the direction sought with a large enough effect in the repeat runs; inconclusive means weak or mixed curves; inactive means no such curve, though single readings can be large; an effect the other way counts as inactive or inconclusive.

Experiments:
[1] = biological target: Progesterone receptor (Homo sapiens) (UniProt P06401); assay: qHTS assay to identify small molecule agonists of the progesterone receptor (PR) signaling pathway (AID 1346784; calls by dose curve; further: nearly all actives have a fitted effect of over 30% in size)
Progesterone receptor (Homo sapiens), sequence (P06401 whole entry, looked up): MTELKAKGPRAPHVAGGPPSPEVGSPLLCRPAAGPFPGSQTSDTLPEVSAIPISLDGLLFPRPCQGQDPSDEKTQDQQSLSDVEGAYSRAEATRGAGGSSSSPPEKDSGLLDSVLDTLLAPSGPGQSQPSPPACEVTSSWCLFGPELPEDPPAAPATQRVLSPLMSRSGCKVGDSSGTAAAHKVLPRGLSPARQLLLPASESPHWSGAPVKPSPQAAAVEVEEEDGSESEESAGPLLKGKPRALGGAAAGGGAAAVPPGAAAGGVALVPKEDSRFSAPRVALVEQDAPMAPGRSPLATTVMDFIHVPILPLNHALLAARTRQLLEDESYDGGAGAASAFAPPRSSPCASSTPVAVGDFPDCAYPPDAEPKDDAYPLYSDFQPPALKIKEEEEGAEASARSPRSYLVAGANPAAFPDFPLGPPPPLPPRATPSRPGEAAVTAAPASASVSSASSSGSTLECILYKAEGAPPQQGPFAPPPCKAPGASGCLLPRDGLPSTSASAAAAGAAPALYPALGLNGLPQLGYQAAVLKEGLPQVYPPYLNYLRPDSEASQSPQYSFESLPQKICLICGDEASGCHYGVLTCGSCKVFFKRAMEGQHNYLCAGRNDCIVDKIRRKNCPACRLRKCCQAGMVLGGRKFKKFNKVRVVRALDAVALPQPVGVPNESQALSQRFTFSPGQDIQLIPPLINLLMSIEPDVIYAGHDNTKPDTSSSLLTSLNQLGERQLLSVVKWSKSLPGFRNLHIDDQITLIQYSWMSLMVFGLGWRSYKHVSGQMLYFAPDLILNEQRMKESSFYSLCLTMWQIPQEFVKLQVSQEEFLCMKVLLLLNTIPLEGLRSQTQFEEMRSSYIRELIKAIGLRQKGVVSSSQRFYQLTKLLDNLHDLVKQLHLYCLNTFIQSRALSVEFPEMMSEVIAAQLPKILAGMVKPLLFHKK
Procedure, shortened: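 The screen uses PR-UAS-bla HEK 293T cells in charcoal-stripped serum (2%). Compounds are applied for 16 hr at 37C after a 6 hr pre-incubation, and reporter activity is detected with a FRET beta-lactamase substrate after 2 hr at room temperature.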

[2] = qHTS assay to identify small molecule antagonists of the progesterone receptor (PR) signaling pathway - cell viability counter screen (AID 1346798); further: series mostly up to about 92 µM; nearly all actives have a fitted effect of over 50% in size
Procedure, shortened: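 Viability was determined by ATP-based luminescence (CellTiter-Glo) in PR-UAS-bla HEK293T cells cultured in 2% charcoal-stripped serum and incubated 16 hr with compounds under R5020 stimulation.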

[3] = qHTS assay to identify small molecule agonists of the progesterone receptor (PR) signaling pathway - cell viability counter screen (AID 1346799; calls by dose curve; further: nearly all actives have a fitted effect of over 45% in size)
Procedure, shortened: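 Viability was scored by ATP luminescence (CellTiter-Glo, 30 min, room temperature) in the same wells used for the reporter readout, after 16 hr compound exposure of PR-UAS-bla HEK293T cells.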

[4] = qHTS assay to identify small molecule antagonists of the TGF-beta/Smad signaling pathway - cell viability counter screen (AID 1346824); further: nearly all actives have a fitted effect of over 50% in size
Procedure, shortened: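 SBE-bla HEK 293T cells were plated overnight at 37 C, then given compounds in DMSO plus TGF-beta1 (added as 0.25 ng/mL solution) for 5 hr. After the bla read, CellTiter-Glo was added to the same wells and luminescence read after 30 min at room temperature.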

[5] = qHTS assay to identify small molecule agonists of the TGF-beta/Smad signaling pathway - cell viability counter screen (AID 1346829); further: top concentration of the series differs between compounds; nearly all actives have a fitted effect of over 45% in size
Procedure, shortened: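 SBE-bla HEK 293T cells plated overnight, compound exposure 5 hr at 37 C. Viability read in the same wells by CellTiter-Glo luminescence after 30 min at room temperature, following the beta-lactamase read.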

[6] = qHTS assay to identify small molecule agonists of the TGF-beta/Smad signaling pathway (AID 1346859; active means well fitted activation curve with a large enough effect in the signal ratio in the repeat runs, not every such curve was filed as active; the % refers to the signal ratio; further: series mostly up to about 77 µM)
Procedure, shortened: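 Dual-wavelength fluorescence (460/530 nm emission) quantified beta-lactamase expression under the Smad binding element in HEK 293T cells following 5 hr compound treatment at 37 C.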

[7] = biological target: Thyrotropin-releasing hormone receptor (Homo sapiens) (UniProt P34981); assay: qHTS assay to identify small molecule antagonists of the thyrotropin-releasing hormone receptor (TRHR) signaling pathway (AID 1346877; active means well fitted inhibition curve with a large enough effect in the repeat runs, not every such curve was filed as active; further: series mostly up to about 51 µM)
Thyrotropin-releasing hormone receptor (Homo sapiens), sequence (P34981 whole entry, looked up): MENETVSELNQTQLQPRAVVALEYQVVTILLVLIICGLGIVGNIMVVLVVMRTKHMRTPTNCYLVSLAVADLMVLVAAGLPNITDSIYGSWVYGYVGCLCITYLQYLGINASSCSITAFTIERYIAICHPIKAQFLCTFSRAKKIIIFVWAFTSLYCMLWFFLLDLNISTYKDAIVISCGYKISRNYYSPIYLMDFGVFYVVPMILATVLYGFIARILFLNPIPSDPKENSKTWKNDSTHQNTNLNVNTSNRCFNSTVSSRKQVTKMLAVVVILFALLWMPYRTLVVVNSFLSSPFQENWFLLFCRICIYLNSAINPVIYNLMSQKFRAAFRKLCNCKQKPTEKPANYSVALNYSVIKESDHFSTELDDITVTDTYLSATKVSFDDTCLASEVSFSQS
Procedure, shortened: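 Antagonism is measured as suppression of the calcium response to 1 nM TRH in TRHR-HEK293 cells that have been dye-loaded for 2 h at 37 °C after overnight plating. Each compound is tested at 15 concentrations in triplicate.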

[8] = biological target: Thyrotropin-releasing hormone receptor (Homo sapiens) (UniProt P34981); assay: qHTS assay to identify small molecule agonists of the thyrotropin-releasing hormone receptor (TRHR) signaling pathway (AID 1346891; calls by dose curve; further: potency means the concentration at half of the fitted maximal effect;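 on activation: HEK293 cells expressing TRHR with calcium dye readout; series mostly up to about 58 µM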)
Procedure, shortened: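 Kinetic fluorescence (3 min, 1 s intervals) reported intracellular calcium after compound transfer onto TRHR-Hek293 cells pre-loaded with dye for 2 h at 37 °C.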

[9] = Human pregnane X receptor (PXR) small molecule agonists, qHTS cell viability counter screen (AID 1346977); further: nearly all actives have a fitted effect of over 50% in size; further: potency means the concentration at half of the fitted maximal effect
Procedure, shortened: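 HepG2 cells stably carrying the PXR-Luc reporter are cultured with 5% charcoal-stripped FBS and treated with compounds for 24hr. CellTiter-Fluor is added at 23hr and fluorescence is read after 1hr.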

[10] = Caspase-3/7 induction in HepG2 cells by small molecules, qHTS assay (AID 1346978); further: nearly all actives have a fitted effect of over 15% in size; further: potency means the concentration at half of the fitted maximal effect
Procedure, shortened: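 Wild-type HepG2 cells (2,000/well) were settled 5 h at 37 C, 5% CO2, then exposed to compounds in DMSO for 17 h. Caspase-3/7 activity was read by luminescence 30 min after adding Caspase-Glo 3/7 reagent at room temperature.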

[11] = Caspase-3/7 induction in CHO-K1 cells by small molecules, qHTS cell viability counter screen (AID 1346979); further: nearly all actives have a fitted effect of over 35% in size; further: potency means the concentration at half of the fitted maximal effect
Procedure, shortened: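 Seeding: 1,500 CHO-K1 cells/well. Rest: 5hr, 37C. Treatment: compounds in DMSO, 16hr. Read: CellTiter-Fluor, 1hr, fluorescence.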

[12] = Caspase-3/7 induction in CHO-K1 cells by small molecules, qHTS assay (AID 1346980); further: nearly all actives have a fitted effect of over 15% in size
Procedure, shortened: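 Wild-type cells were seeded at 1,500 per well and settled 5 hr at 37 C, 5% CO2, then exposed to DMSO-dissolved compounds for 17 hr. Caspase-Glo 3/7 reagent was added, and luminescence was read after 30min at room temperature.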

[13] = Caspase-3/7 induction in HepG2 cells by small molecules, qHTS cell viability counter screen (AID 1346981); further: nearly all actives have a fitted effect of over 30% in size; further: potency means the concentration at half of the fitted maximal effect
Procedure, shortened: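 Cell viability is measured as a cytotoxicity counter screen alongside the Caspase-Glo 3/7 readout in identical wells. Wild-type HepG2 cells are treated with test compounds for 16 hr at 37 C before CellTiter-Fluor addition and a 1-hr incubation.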

[14] = biological target: Nuclear receptor subfamily 1 group I member 2 (Homo sapiens) (UniProt O75469); assay: Human pregnane X receptor (PXR) small molecule agonists, qHTS assay (AID 1346982); further: nearly all actives have a fitted effect of over 35% in size; further: potency means the concentration at half of the fitted maximal effect
Nuclear receptor subfamily 1 group I member 2 (Homo sapiens), sequence (O75469 whole entry, looked up): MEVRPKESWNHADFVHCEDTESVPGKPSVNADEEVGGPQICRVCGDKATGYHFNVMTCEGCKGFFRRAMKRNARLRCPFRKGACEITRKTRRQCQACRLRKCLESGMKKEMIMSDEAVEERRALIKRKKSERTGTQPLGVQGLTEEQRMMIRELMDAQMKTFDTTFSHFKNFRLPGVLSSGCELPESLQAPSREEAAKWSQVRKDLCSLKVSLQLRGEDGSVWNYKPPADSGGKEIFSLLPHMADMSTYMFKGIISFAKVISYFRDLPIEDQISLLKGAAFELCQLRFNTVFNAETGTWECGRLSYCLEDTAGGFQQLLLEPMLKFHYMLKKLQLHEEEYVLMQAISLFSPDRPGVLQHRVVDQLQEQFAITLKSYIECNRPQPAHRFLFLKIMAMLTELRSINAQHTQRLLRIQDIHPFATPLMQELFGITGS
Procedure, shortened: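 Cells: HepG2 stably carrying PXR-Luc. Medium held 5% charcoal-stripped FBS. Compounds in DMSO added after 5 hr plating, incubated 24 hr, then luminescence quantified with ONE-Glo.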

[15] = biological target: Progesterone receptor (Homo sapiens) (UniProt P06401); assay: qHTS assay to identify small molecule antagonists of the progesterone receptor (PR) signaling pathway (AID 1346795; active means well fitted inhibition curve with a large enough effect in the signal ratio in the repeat runs, not every such curve was filed as active; the % refers to the signal ratio; further: potency means the concentration at half of the fitted maximal effect)
Procedure, shortened: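 After 6 hr plating at 37C in 2% stripped-serum medium, PR-UAS-bla HEK293T cells got compounds, then 1 nM R5020. Sixteen hours later, LiveBLAzer substrate was applied for 2 hr at room temperature and fluorescence was recorded.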

[16] = biological target: Nuclear receptor subfamily 1 group I member 2 (Rattus norvegicus) (UniProt Q9R1A7); assay: Rat pregnane X receptor (rPXR) activation by small molecules, qHTS assay (AID 1346983); conditions: rPXR luciferase reporter cells, One-Glo luminescence, 24 h; max activation: hits give high values; further: nearly all actives have a fitted effect of over 20% in size; further: potency means the concentration at half of the fitted maximal effect
Nuclear receptor subfamily 1 group I member 2 (Rattus norvegicus), sequence (Q9R1A7 whole entry, looked up): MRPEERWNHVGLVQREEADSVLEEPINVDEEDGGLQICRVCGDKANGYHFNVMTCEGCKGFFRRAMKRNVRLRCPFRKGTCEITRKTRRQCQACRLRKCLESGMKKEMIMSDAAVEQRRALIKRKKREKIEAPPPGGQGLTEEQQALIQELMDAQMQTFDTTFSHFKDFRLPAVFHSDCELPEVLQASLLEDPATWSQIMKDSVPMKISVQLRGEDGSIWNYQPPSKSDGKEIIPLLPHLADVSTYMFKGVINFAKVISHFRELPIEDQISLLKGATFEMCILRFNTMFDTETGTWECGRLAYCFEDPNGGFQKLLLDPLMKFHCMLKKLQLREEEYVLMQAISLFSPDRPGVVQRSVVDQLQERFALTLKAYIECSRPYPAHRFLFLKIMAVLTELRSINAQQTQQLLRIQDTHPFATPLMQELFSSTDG
Procedure, shortened: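 Cell-based rPXR luciferase reporter assay, 2,000 cells per well, rested 5hr at 37 C before compound addition in DMSO, then 24 hr at 37 C. One-Glo reagent was added and luminescence read after 30 min at room temperature.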

[17] = biological target: Nuclear receptor subfamily 1 group I member 2 (Homo sapiens) (UniProt O75469); assay: CYP3A4 induction through human pregnane X receptor (PXR) by small molecules, qHTS assay (AID 1346984); further: nearly all actives have a fitted effect of over 40% in size
Procedure, shortened: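 Quantitative HTS in DPX-2 cells, i.e. HepG2 transfected with PXR response element and CYP3A4-promoter luciferase. Compounds in DMSO incubated 24hr at 37C; then P450-Glo CYP3A4 substrate, 3uM final, 3hr; One-Glo luminescence.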

[18] = biological target: Nuclear receptor subfamily 1 group I member 2 (Homo sapiens) (UniProt O75469); assay: Human pregnane X receptor (PXR) activation by small molecules, qHTS assay (AID 1346985); further: nearly all actives have a fitted effect of over 40% in size
Procedure, shortened: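 DPX-2 cells (HepG2 co-transfected with a PXR response element and a CYP3A4-promoter luciferase construct) were seeded at 2,000 per well, rested 5 hr at 37C, then exposed to DMSO-dissolved compounds for 24 hr. Activation was read as luciferase luminescence.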

[19] = qHTS assay to identify small molecule agonists of the estrogen receptor alpha (ER-alpha) signaling pathway in the presence of an antagonist - cell viability counter screen (AID 1259386);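 further: cells exposed to compounds for 22 h at 37 °C before the viability read; nearly all actives have a fitted effect of over 30% in size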; further: potency means the concentration at half of the fitted maximal effect
Procedure, shortened: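 Cytotoxicity was measured in parallel with the ERE-luciferase agonist screen, in the same wells. The cells were VM7Luc4E2, which endogenously express ER-alpha, and treatment was with compounds plus 10.0nM ICI-182,780 for 22hr.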
On the % scale 0 is the no-effect control and ±100 the full control effect.

O=[N+]([O-])c1ccc(Nc2ccc(Nc3ccccc3)c(S(=O)(=O)O)c2)c([N+](=O)[O-])c1
active: Potency [9] 68.6 µM | Potency [11] 54.5 µM | Potency [13] 61.1 µM
inactive: Potency [1] | Potency [2] | Potency [3] | Potency [4] | Potency [5] | Potency [6] | outcome [7] | Potency [8] | Potency [10] | Potency [12]

O=C1c2ccccc2C(=O)N1CCc1noc(-c2ccc(CN3CCCCCC3)s2)n1
inactive: Potency [1] | Potency [2] | Potency [3] | Potency [4] | Potency [5] | outcome [7] | Potency [10] | Potency [12]
active: Potency [14] 14.1 µM

Oc1cc2c(cc1O)[C@H]1c3ccc(O)c(O)c3OC[C@@]1(O)C2
inactive: Potency [4] | Potency [5] | Potency [6] | outcome [7] | Potency [8] | Potency [10] | Potency [12] | Potency [14]
active: Potency [9] 27.6 µM | Potency [11] 27.6 µM | Potency [13] 55.1 µM

CN1C(C(=O)Nc2ccccn2)=C(O)c2sccc2S1(=O)=O
inactive: Potency [1] | Potency [15] | Potency [2] | Potency [3] | Potency [4] | Potency [5] | Potency [6] | outcome [7] | Potency [8] | Potency [9] | Potency [10] | Potency [12] | Potency [13] | Potency [14] | max activation [16] -1.49% | Potency [17] | Potency [18]

C[C@@H](O[C@H]1OCCN(Cc2n[nH]c(=O)[nH]2)[C@H]1c1ccc(F)cc1)c1cc(C(F)(F)F)cc(C(F)(F)F)c1
inactive: Potency [19] | Potency [4] | Potency [5] | Potency [6] | outcome [7] | Potency [8] | Potency [12]
active: Potency [10] 33.5 µM | Potency [11] 29.8 µM | Potency [13] 29.8 µM

CCC(=O)C1CC(C(C)C)CC=C1C (stereo not drawn)
inactive: Potency [1] | Potency [15] | Potency [2] | Potency [3] | Potency [4] | Potency [5] | Potency [6] | Potency [9] | Potency [11] | Potency [12]

CC[N+](CC)(CCNC(=O)C(=O)NCC[N+](CC)(CC)Cc1ccccc1Cl)Cc1ccccc1Cl
inactive: Potency [1] | Potency [15] | Potency [2] | Potency [3] | Potency [4] | Potency [5] | Potency [6] | outcome [7] | Potency [8] | Potency [9] | Potency [10] | Potency [11] | Potency [12] | Potency [13] | max activation [16] -3.21% | Potency [18]

CCOC(=O)c1ccc(C#Cc2ccc3c(c2)C(C)(C)CCS3)nc1
active: Potency [14] 33.5 µM | Potency [16] 10 µM
inactive: Potency [19] | Potency [4] | Potency [5] | outcome [7] | Potency [8] | Potency [9] | Potency [10] | Potency [12] | Potency [13] | Potency [18]

C=CC(=O)OCC1CC2CC1C1CCC(COC(=O)C=C)C21 (stereo not drawn)
active: Potency [11] 48.6 µM | Potency [14] 34.4 µM
inactive: Potency [19] | Potency [2] | Potency [4] | Potency [5] | Potency [6] | outcome [7] | Potency [8] | Potency [9] | Potency [13]

c1cc(N(CC2CO2)CC2CO2)ccc1Cc1ccc(N(CC2CO2)CC2CO2)cc1 (stereo not drawn)
active: Potency [9] 54.5 µM | Potency [11] 54.5 µM | Potency [13] 61.1 µM | Potency [14] 27.3 µM
inactive: Potency [4] | Potency [5] | outcome [7] | Potency [10] | Potency [12]

CC(C)=CCC/C(C)=C/CC/C(C)=C/C(=O)OCC(=O)[C@@]1(O)CC[C@H]2[C@@H]3CCC4=CC(=O)C=C[C@]4(C)[C@H]3[C@@H](O)C[C@@]21C
active: Potency [11] 18.8 µM | Potency [14] 1.88 µM
inactive: Potency [1] | Potency [5] | Potency [6] | Potency [9] | Potency [10] | Potency [12]

CN1C[C@H](C(=O)N[C@]2(C)O[C@@]3(O)[C@@H]4CCCN4C(=O)[C@H](Cc4ccccc4)N3C2=O)C[C@@H]2c3cccc4[nH]cc(c34)C[C@H]21
inactive: Potency [1] | Potency [5] | outcome [7] | Potency [8]
active: Potency [9] 21.1 µM | Potency [11] 26.6 µM | Potency [13] 26.6 µM | Potency [14] 10.6 µM

CC(C)(C)CC(=O)OCC(=O)[C@@]1(O)CC[C@H]2[C@@H]3CCC4=CC(=O)C=C[C@]4(C)[C@H]3[C@@H](O)C[C@@]21C
active: Potency [15] 21.1 µM
inactive: Potency [1] | Potency [5] | Potency [6] | outcome [7] | Potency [8] | Potency [9] | Potency [10] | Potency [12] | Potency [13]

Brc1cc2ccccc2c2ccccc12
inactive: Potency [1] | Potency [2] | Potency [4] | Potency [5] | Potency [6] | outcome [7] | Potency [8] | Potency [9] | Potency [10] | Potency [11] | Potency [12] | Potency [13]

Oc1cccc(Nc2ccccc2)c1
active: Potency [15] 20.2 µM | Potency [14] 63.8 µM
inactive: Potency [1] | Potency [4] | Potency [5] | Potency [6] | outcome [7] | Potency [8] | Potency [9] | Potency [10] | Potency [11] | Potency [12] | Potency [13]

COc1ccc(OC(=O)N(CC(=O)O)Cc2ccc(OCCc3nc(-c4ccccc4)oc3C)cc2)cc1
inactive: Potency [1] | Potency [15] | Potency [4] | Potency [5] | Potency [9] | Potency [10] | Potency [11] | Potency [12] | Potency [13]

CC(=O)OCC[N+](C)(C)C
active: Potency [8] 3.01 µM
inactive: Potency [1] | Potency [15] | Potency [2] | Potency [3] | Potency [4] | Potency [5] | Potency [6] | Potency [9] | Potency [10] | Potency [12] | Potency [13] | Potency [14]

O=[N+]([O-])c1ccc(O/N=C/c2cc(Br)c(O)c(Br)c2)c([N+](=O)[O-])c1
inactive: Potency [5] | Potency [10] | Potency [12]
active: Potency [19] 27.2 µM | Potency [9] 30.5 µM | Potency [11] 15.3 µM | Potency [13] 27.2 µM
